Assay [1] relates to XIP peptide (Xip251-270) binding. In words: XIP fragment 251-270 binding compounds – biochemical, small-molecule microarray, fluorescence 635/667 nm, 0.1 µg/mL protein, primary screen (AID 1182). To be noted: fluorescent protein binding, 635 nm, higher = more signal, called active from +8 up or from −8 down.
A further assay deals with XIP peptide (Xip251-270). Description: compounds binding XIP fragment 251-270 – biochemical, small-molecule microarray, fluorescence 635/667 nm, 0.5 µg/mL protein, primary screen (AID 1183). To be noted: fluorescence 635 nm, higher = more signal.
The nature of assay [2]: blood-stage malaria parasite viability loss – strain 3D7, DAPI fluorescence, 100 nL, primary screen (AID 1184).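 Also: parasites grown inside human red blood cells in medium with human serum.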 To be noted: P. falciparum 3D7 growth, 3 d, higher = more signal.
For assay [3], the target named is Homeobox protein Hox-A13 (Mus musculus) (UniProt Q62424). In words: disruptors of Hoxa13 oligonucleotide interaction – biochemical, fluorescence polarization, labeled oligonucleotide, primary screen (AID 1185). To be noted: Hoxa13:DNA binding, 15 min, higher = more signal, called active from +8 up or from −8 down. In general terms: Fluorescence polarisation rises when a labelled molecule tumbles more slowly, as on binding a larger partner.

Active and inactive are the calls of the source.

Chain of Homeobox protein Hox-A13 (Mus musculus) (Q62424 whole entry, looked up): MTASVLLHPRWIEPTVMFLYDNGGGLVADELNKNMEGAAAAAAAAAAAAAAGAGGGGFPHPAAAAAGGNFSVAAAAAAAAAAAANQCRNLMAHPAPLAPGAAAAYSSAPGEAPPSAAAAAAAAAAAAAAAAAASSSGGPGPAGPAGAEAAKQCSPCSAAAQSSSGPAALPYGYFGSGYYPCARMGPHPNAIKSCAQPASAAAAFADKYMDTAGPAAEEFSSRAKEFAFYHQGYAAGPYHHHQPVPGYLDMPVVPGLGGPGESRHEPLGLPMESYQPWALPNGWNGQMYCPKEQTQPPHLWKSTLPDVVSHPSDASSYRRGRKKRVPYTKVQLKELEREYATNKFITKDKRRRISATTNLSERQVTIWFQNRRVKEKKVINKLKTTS

As to `CON=C[C@@H](NS(=O)(=O)c1ccc(C)cc1)[C@H](C)C=CCC(=O)OC`, the figures for the composite z-score (in assay [1]; in the assay with XIP peptide (Xip251-270)) were 0.212 (inactive) and 0.332, respectively. In addition, the z-score is 1.25 in assay [2] and 1.12 (inactive) in assay [3].
On the same counts, the results for `CO[C@@H]1COC(=O)[C@@H]2CCCN2C(=O)[C@@H](C)COC(=O)CC=C[C@H]1C` are 0.523 (inactive), 0.569, 0.442 and -0.236 (inactive).
As for `CCN1C(=O)[C@H]2[C@H]3[C@H](O)[C@H](O)CC(=NOC[C@H]4O[C@H](c5ccccc5)C=C[C@@H]4Oc4ccc(OC)cc4)[C@@H]3CC[C@H]2C1=O`, the composite z-score is 0.432 (inactive) in assay [1] and 0.704 with XIP peptide (Xip251-270). Besides, the values for the z-score in assay [2] and in assay [3] were 0.188 and -10.8 (active), respectively.
Turning to `COc1cccc([C@H]2Oc3ccc(OC)cc3C(=NOC[C@@H](O)COCc3ccco3)[C@@H]2O)c1`, the values for the composite z-score (in assay [1]; with XIP peptide (Xip251-270)) were 0.252 (inactive) and -1.5, respectively. Further, the z-score in assay [2] is 0.563; in assay [3], -5.25 (inactive).
Turning to `CC(C)=CCCC(C)=CCON=C1C[C@@H](O)[C@@H](O)[C@@H]2[C@@H]3C(=O)N(c4ccc(F)cc4F)C(=O)[C@@H]3CC[C@H]12`, the composite z-score in assay [1] was -0.163 (inactive); with XIP peptide (Xip251-270) it was 0.37. The z-score in assay [2] was 0.0436; in assay [3], -2.5 (inactive).
Take `O=C(NN=C1C[C@@H](O)[C@@H](O)[C@@H]2[C@@H]3C(=O)N(C4CCCCC4)C(=O)[C@@H]3CC[C@@H]12)OCc1ccccc1`: the values for the composite z-score (in assay [1]; in the assay with XIP peptide (Xip251-270)) were 0.152 (inactive) and -0.0414, respectively. In addition, the results for the z-score in assay [2] and in assay [3] were -0.321 and -3.09 (inactive), respectively.
For `CO[C@@H]1C=CCC(=O)N[C@@H](C)C(=O)OC[C@@H](OC)[C@H](C)CCCC(=O)OC[C@H]1C`, the composite z-score is -0.203 (inactive) in assay [1] and 0.111 in the assay with XIP peptide (Xip251-270). Besides, the z-score in assay [2] was 0.0984; in assay [3] it was -0.313 (inactive).
On to `CC(=O)Nc1ccc([C@@H]2N[C@H](C(=O)O)CC[C@H]2C)cc1`, for which the composite z-score is -0.0813 (inactive) in assay [1] and 0.119 in the assay with XIP peptide (Xip251-270). Moreover, the z-score was 0.962 in assay [2] and -0.107 (inactive) in assay [3].
In the case of `CCOC(=O)[C@H](CC(C)C)NC(=O)CCC1CC(OC(=O)NCc2cccc3ccccc23)CC2(CCCC(COC(=O)NCCOC)O2)O1` (stereo partly drawn), the composite z-score is -0.182 (inactive) in assay [1] and 0.446 in the assay with XIP peptide (Xip251-270). Moreover, the z-score in assay [2] is -1.88; in assay [3], -3.68 (inactive).
Regarding `CCOC(=O)[C@H](CC(C)C)NC(=O)CCC1CC(OC(=O)NCCc2ccc(F)cc2)CC2(CCCC(COC(=O)NCCc3ccccc3OC)O2)O1` (stereo partly drawn), the composite z-score in assay [1] is 0.742 (inactive); in the assay on XIP peptide (Xip251-270), 0.578. The z-score in assay [2] is -1.89; in assay [3], -2.36 (inactive).
Taken in the same sequence, the figures for `COC(=O)CC=C[C@@H](C)[C@@H](C=NOCC[C@@H]1C=C[C@H](OC(C)=O)[C@@H](COC(C)=O)O1)OC` were -0.198 (inactive), 0.239, 1.13 and -1.14 (inactive).
For `CO[C@H]1COC(=O)CC=C[C@H](C)[C@@H](OC)COC(=O)[C@@H](C)COC(=O)CC=C[C@@H]1C`, the results for the composite z-score (in assay [1]; in the assay on XIP peptide (Xip251-270)) were -0.0653 (inactive) and -0.396, respectively. The z-score in assay [2] is -0.276; in assay [3] it was -1.42 (inactive).
On the same counts, the results for `CCOC(=O)[C@H](CC(C)C)NC(=O)CCC1CC(OC(=O)NCc2cccc3ccccc23)CC2(CCCC(COC(=O)NCC3CCCCC3)O2)O1` (stereo partly drawn) are -0.145 (inactive), 0.539, -2.01 and -4.22 (inactive).
Taken in the same sequence, the figures for `C#CCCCON=C1C[C@@H](O)[C@@H](O)[C@@H]2[C@@H]3C(=O)N(c4ccc(F)cc4F)C(=O)[C@@H]3CC[C@H]12` were 1.55 (inactive), 0.683, -0.0103 and -0.42 (inactive).
Taken in the same sequence, the figures for `COc1ccc(COC(=O)NN=C2C[C@@H](O)[C@@H](O)[C@@H]3[C@@H]4C(=O)N(c5cccc(Oc6ccccc6)c5)C(=O)[C@@H]4CC[C@@H]23)cc1` were -0.378 (inactive), -0.206, -0.374 and -4.69 (inactive).
Take `O=c1n(Cc2cc3c(cc2Cl)OCO3)c(=O)n2n1CC[C@@H]1C(=NOC[C@@H](O)COCc3ccco3)[C@H]3O[C@H]3[C@@H](O)[C@@H]12`: the composite z-score in assay [1] was -0.45 (inactive); in the assay on XIP peptide (Xip251-270), 0.108. For the same compound, the z-score is -0.181 in assay [2] and -0.786 (inactive) in assay [3].
With `CC(C)CON=C1C[C@@H](O)[C@@H](O)[C@@H]2[C@@H]3C(=O)N(c4cccc(Oc5ccccc5)c4)C(=O)[C@@H]3CC[C@@H]12`, the composite z-score in assay [1] was -0.347 (inactive); in the assay on XIP peptide (Xip251-270), 0.536. Further, the z-score was 0.299 in assay [2] and -0.0907 (inactive) in assay [3].
Taken in the same sequence, the figures for `C[C@@H]1CC[C@H]2C(=O)O[C@@H](Cc3ccccc3)CN2[C@H]1c1ccc(Br)cc1` were 0.128 (inactive), 0.174, 0.209 and -1.7 (inactive).
`COc1cccc([C@H]2Oc3ccc(OC)cc3C(=NOC(C)CN3CCCCc4nc(C)c(C)cc43)[C@@H]2O)c1` (stereo partly drawn): the composite z-score was 1.06 (inactive) in assay [1] and 0.195 with XIP peptide (Xip251-270). Also, the z-score is 0.25 in assay [2] and -4.68 (inactive) in assay [3].
On the same counts, the results for `CON=C(C)CCC(=O)OC[C@H]1O[C@H](c2ccccc2)C=C[C@@H]1Oc1ccc(OC)cc1` are 0.103 (inactive), 0.19, -0.442 and -4.5 (inactive).
On the same counts, the results for `COC(=O)CC=C[C@@H](C)[C@@H](C=NOC[C@H]1O[C@H](c2ccccc2)C=C[C@@H]1Oc1ccc(OC)cc1)OC` are 0.0079 (inactive), -0.294, 0.201 and -2.94 (inactive).
On the same counts, the results for `COc1ccc(COC(=O)NN=C2C[C@@H](O)[C@@H](O)[C@@H]3[C@@H]4C(=O)N(Cc5ccccc5)C(=O)[C@@H]4CC[C@H]23)cc1` are 0.0712 (inactive), -0.0564, 0.908 and -1.81 (inactive).

For the origin of these results see PubChem BioAssay.
